Measured values: the supplement of paper PMC7411054
Where a name gives a salt, the structure may show the parent alone.

What was measured:
Test in all cases: phenotypically active (imaging signature differs from DMSO and reproducible) at any of 0.3-9 uM (binary (1 = active, 0 = inactive)); higher = active
Conditions in all cases: treatment time: 24 h
A549-ACTB-RAB5A = tested on: A549-ACTB-RAB5A
Outline: (§1)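 Cells from fifteen gene-edited reporter lines (A549, HepG2 and WPMY1) were treated for 24 h at 0.3, 1, 3 or 9 µM and imaged live, four wells per condition. Features were normalised per well to solvent control wells. A condition deviated if ≥3 of 4 wells passed the 95th percentile of control Euclidean distances and was reproducible if its median replicate Pearson correlation beat the 95th percentile of non-replicates; phenotypic activity needed both.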

A549-CANX-COX4 = tested on: A549-CANX-COX4
Outline: as §1

A549-GM130-SQSTM1 = tested on: A549-GM130-SQSTM1
Outline: as §1

A549-TP53BP1-CLTA = tested on: A549-TP53BP1-CLTA
Outline: as §1

A549-TUBA1B-RELA = tested on: A549-TUBA1B-RELA
Outline: as §1

HepG2-ACTB-RAB5A = tested on: HepG2-ACTB-RAB5A
Outline: as §1

HepG2-CANX-COX4 = tested on: HepG2-CANX-COX4
Outline: as §1

HepG2-GM130-SQSTM1 = tested on: HepG2-GM130-SQSTM1
Outline: as §1

HepG2-TP53BP1-CLTA = tested on: HepG2-TP53BP1-CLTA
Outline: as §1

HepG2-TUBA1B-RELA = tested on: HepG2-TUBA1B-RELA
Outline: as §1

WPMY1-ACTB-RAB5A = tested on: WPMY1-ACTB-RAB5A
Outline: as §1

WPMY1-CANX-COX4 = tested on: WPMY1-CANX-COX4
Outline: as §1

WPMY1-GM130-SQSTM1 = tested on: WPMY1-GM130-SQSTM1
Outline: as §1

WPMY1-TP53BP1-CLTA = tested on: WPMY1-TP53BP1-CLTA
Outline: as §1

WPMY1-TUBA1B-RELA = tested on: WPMY1-TUBA1B-RELA
Outline: as §1

Measured: phenotypically active

CCCCN1C[C@H](O)[C@@H](O)[C@H](O)[C@H]1CO [Miglustat hydrochloride]
inactive: A549-ACTB-RAB5A 0 | A549-CANX-COX4 0 | A549-GM130-SQSTM1 0 | A549-TP53BP1-CLTA 0 | A549-TUBA1B-RELA 0 | HepG2-ACTB-RAB5A 0 | HepG2-CANX-COX4 0 | HepG2-GM130-SQSTM1 0 | HepG2-TP53BP1-CLTA 0 | HepG2-TUBA1B-RELA 0 | WPMY1-ACTB-RAB5A 0 | WPMY1-CANX-COX4 0 | WPMY1-GM130-SQSTM1 0 | WPMY1-TP53BP1-CLTA 0 | WPMY1-TUBA1B-RELA 0

CC(C)C(=O)SCCCCC[C@H](NC(=O)OC(C)(C)C)C(=O)NC12CC3CC(CC(C3)C1)C2
inactive: A549-ACTB-RAB5A 0 | A549-CANX-COX4 0 | A549-GM130-SQSTM1 0 | A549-TP53BP1-CLTA 0 | A549-TUBA1B-RELA 0 | HepG2-ACTB-RAB5A 0 | HepG2-CANX-COX4 0 | HepG2-GM130-SQSTM1 0 | HepG2-TP53BP1-CLTA 0 | HepG2-TUBA1B-RELA 0 | WPMY1-ACTB-RAB5A 0 | WPMY1-CANX-COX4 0 | WPMY1-GM130-SQSTM1 0 | WPMY1-TP53BP1-CLTA 0 | WPMY1-TUBA1B-RELA 0

Nc1nnc(-c2cccc(Cl)c2Cl)c(N)n1 [lamotrigine]
inactive: A549-ACTB-RAB5A 0 | A549-CANX-COX4 0 | A549-GM130-SQSTM1 0 | A549-TP53BP1-CLTA 0 | A549-TUBA1B-RELA 0 | HepG2-ACTB-RAB5A 0 | HepG2-CANX-COX4 0 | HepG2-GM130-SQSTM1 0 | HepG2-TP53BP1-CLTA 0 | HepG2-TUBA1B-RELA 0 | WPMY1-ACTB-RAB5A 0 | WPMY1-CANX-COX4 0 | WPMY1-GM130-SQSTM1 0 | WPMY1-TP53BP1-CLTA 0 | WPMY1-TUBA1B-RELA 0

CCCSc1nc2c(c(=O)n1-c1ccccc1)SCC2
inactive: A549-ACTB-RAB5A 0 | A549-CANX-COX4 0 | A549-GM130-SQSTM1 0 | A549-TP53BP1-CLTA 0 | A549-TUBA1B-RELA 0 | HepG2-ACTB-RAB5A 0 | HepG2-CANX-COX4 0 | HepG2-GM130-SQSTM1 0 | HepG2-TP53BP1-CLTA 0 | HepG2-TUBA1B-RELA 0 | WPMY1-ACTB-RAB5A 0 | WPMY1-CANX-COX4 0 | WPMY1-GM130-SQSTM1 0 | WPMY1-TP53BP1-CLTA 0 | WPMY1-TUBA1B-RELA 0

CC(C)(Sc1ccc(CCN(CCCCC2CCCCC2)C(=O)NC2CCCCC2)cc1)C(=O)O
inactive: A549-ACTB-RAB5A 0 | A549-CANX-COX4 0 | A549-GM130-SQSTM1 0 | A549-TP53BP1-CLTA 0 | A549-TUBA1B-RELA 0 | HepG2-ACTB-RAB5A 0 | HepG2-CANX-COX4 0 | HepG2-GM130-SQSTM1 0 | HepG2-TP53BP1-CLTA 0 | HepG2-TUBA1B-RELA 0 | WPMY1-ACTB-RAB5A 0 | WPMY1-CANX-COX4 0 | WPMY1-GM130-SQSTM1 0 | WPMY1-TP53BP1-CLTA 0 | WPMY1-TUBA1B-RELA 0

C/C=C(/C(=C/C)c1ccc(O)cc1)c1ccc(O)cc1 [dienestrol]
inactive: A549-ACTB-RAB5A 0 | A549-CANX-COX4 0 | A549-GM130-SQSTM1 0 | A549-TP53BP1-CLTA 0 | A549-TUBA1B-RELA 0 | HepG2-ACTB-RAB5A 0 | HepG2-CANX-COX4 0 | HepG2-GM130-SQSTM1 0 | HepG2-TP53BP1-CLTA 0 | HepG2-TUBA1B-RELA 0 | WPMY1-ACTB-RAB5A 0 | WPMY1-CANX-COX4 0 | WPMY1-GM130-SQSTM1 0 | WPMY1-TP53BP1-CLTA 0 | WPMY1-TUBA1B-RELA 0

CC(C)[C@H]1CC[C@H](C(=O)N[C@H](Cc2ccccc2)C(=O)O)CC1 [nateglinide]
inactive: A549-ACTB-RAB5A 0 | A549-CANX-COX4 0 | A549-GM130-SQSTM1 0 | A549-TP53BP1-CLTA 0 | A549-TUBA1B-RELA 0 | HepG2-ACTB-RAB5A 0 | HepG2-CANX-COX4 0 | HepG2-GM130-SQSTM1 0 | HepG2-TP53BP1-CLTA 0 | HepG2-TUBA1B-RELA 0 | WPMY1-ACTB-RAB5A 0 | WPMY1-CANX-COX4 0 | WPMY1-GM130-SQSTM1 0 | WPMY1-TP53BP1-CLTA 0 | WPMY1-TUBA1B-RELA 0

Cc1n[nH]c(=O)[nH]c1=O [Azathymine, 6]
inactive: A549-ACTB-RAB5A 0 | A549-CANX-COX4 0 | A549-GM130-SQSTM1 0 | A549-TP53BP1-CLTA 0 | A549-TUBA1B-RELA 0 | HepG2-ACTB-RAB5A 0 | HepG2-CANX-COX4 0 | HepG2-GM130-SQSTM1 0 | HepG2-TP53BP1-CLTA 0 | HepG2-TUBA1B-RELA 0 | WPMY1-ACTB-RAB5A 0 | WPMY1-CANX-COX4 0 | WPMY1-GM130-SQSTM1 0 | WPMY1-TP53BP1-CLTA 0 | WPMY1-TUBA1B-RELA 0

O=C(O)c1cc(/N=N/c2ccc(S(=O)(=O)Nc3ccccn3)cc2)ccc1O [Sulfasalazine]
inactive: A549-ACTB-RAB5A 0 | A549-CANX-COX4 0 | A549-GM130-SQSTM1 0 | A549-TP53BP1-CLTA 0 | A549-TUBA1B-RELA 0 | HepG2-ACTB-RAB5A 0 | HepG2-CANX-COX4 0 | HepG2-GM130-SQSTM1 0 | HepG2-TP53BP1-CLTA 0 | HepG2-TUBA1B-RELA 0 | WPMY1-ACTB-RAB5A 0 | WPMY1-CANX-COX4 0 | WPMY1-GM130-SQSTM1 0 | WPMY1-TP53BP1-CLTA 0 | WPMY1-TUBA1B-RELA 0

CC(C)(Oc1ccc(C2CC2(Cl)Cl)cc1)C(=O)O (stereo not given) [ciprofibrate]
inactive: A549-ACTB-RAB5A 0 | A549-CANX-COX4 0 | A549-GM130-SQSTM1 0 | A549-TP53BP1-CLTA 0 | A549-TUBA1B-RELA 0 | HepG2-ACTB-RAB5A 0 | HepG2-CANX-COX4 0 | HepG2-GM130-SQSTM1 0 | HepG2-TP53BP1-CLTA 0 | HepG2-TUBA1B-RELA 0 | WPMY1-ACTB-RAB5A 0 | WPMY1-CANX-COX4 0 | WPMY1-GM130-SQSTM1 0 | WPMY1-TP53BP1-CLTA 0 | WPMY1-TUBA1B-RELA 0

COc1ccc(CN(CCN(C)C)c2ccccn2)cc1 [mepyramine]
inactive: A549-ACTB-RAB5A 0 | A549-CANX-COX4 0 | A549-GM130-SQSTM1 0 | A549-TP53BP1-CLTA 0 | A549-TUBA1B-RELA 0 | HepG2-ACTB-RAB5A 0 | HepG2-CANX-COX4 0 | HepG2-GM130-SQSTM1 0 | HepG2-TP53BP1-CLTA 0 | HepG2-TUBA1B-RELA 0 | WPMY1-ACTB-RAB5A 0 | WPMY1-CANX-COX4 0 | WPMY1-GM130-SQSTM1 0 | WPMY1-TP53BP1-CLTA 0 | WPMY1-TUBA1B-RELA 0

N=C(N)Nc1nc(CSCCC(=N)NS(N)(=O)=O)cs1 [famotidine]
inactive: A549-ACTB-RAB5A 0 | A549-CANX-COX4 0 | A549-GM130-SQSTM1 0 | A549-TP53BP1-CLTA 0 | A549-TUBA1B-RELA 0 | HepG2-ACTB-RAB5A 0 | HepG2-CANX-COX4 0 | HepG2-GM130-SQSTM1 0 | HepG2-TP53BP1-CLTA 0 | HepG2-TUBA1B-RELA 0 | WPMY1-ACTB-RAB5A 0 | WPMY1-CANX-COX4 0 | WPMY1-GM130-SQSTM1 0 | WPMY1-TP53BP1-CLTA 0 | WPMY1-TUBA1B-RELA 0
